IEC-6 cytotox = counter-screen for KLF5 inhibitors: cytotoxicity in IEC-6 cells | IEC-6 cytotoxicity, luminescence viability | hit rate 0.78% among 290,000 | inhibition, % at 5 µM; in the data active means inhibition above about 22%;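 further: 0% = plate median of test compound wells and 100% = cytotoxic reference compound wells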
BaF3 tox = counter-screen for JAK2V617F inhibitors: parental Ba/F3 viability inhibitors; CellTiter-Glo ATP luminescence; inhibition, % at 5.6 µM; hit rate 1.1% among 220,000;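 active means inhibition above a per-campaign cutoff, the mean inhibition of all tested compounds plus 3 SD, cut at about 27% in these data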;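 further: 0% = DMSO wells and 100% = JAK Inhibitor I control wells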
APP transl inh = APP translation inhibition. hit rate 0.82% among 190,000. inhibition, % at 2 µM. SH-SY5Y APP 5'UTR-luciferase reporter, luminescence;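 active means inhibition above a set limit, derived from the sample mean plus 3 SD, cut at about 45% in these data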
KLF5 inh = suppresses KLF5 promoter-driven expression. inhibition, % at 5 µM. hit rate 0.23% among 290,000. DLD-1 KLF5 promoter-luciferase reporter, luminescence;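 active means inhibition above a per-plate limit of that plate's mean compound inhibition plus 3 SD, cut at about 60% in these data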;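 further: 0% = DMSO wells and 100% = LY294002 at 200 µM; higher means less KLF5 promoter-driven luciferase light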
aSyn 5UTR inh = 5' untranslated region of α-synuclein, MLPCN primary screen. alpha-synuclein 5'UTR reporter, inhibitor activity. inhibition, % (tested at 7.5 µM). hit rate 0.82% among 300,000. AID 1813; in the data active means inhibition above about 60%;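 further: H4 neuroglioblastoma cells stably carrying SNCA 5'UTR luciferase fusion; 0% = DMSO wells and 100% = positive control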
Ba/F3 V617F tox = loss of viability in JAK2V617F-driven Ba/F3 cells. inhibition, % at 5.6 µM. Ba/F3 EpoR-JAK2V617F viability, ATP luminescence. hit rate 1.1% among 220,000;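 active means inhibition above the campaign mean plus 3 SD over all tested compounds, cut at about 24% in these data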;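 further: cytokine-independent growth of Ba/F3 cells driven by EpoR plus mutant JAK2; 0% = DMSO-treated cells and 100% = JAK inhibitor I control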
BaF3 tox 2 = reduces parental Ba/F3 viability, JAK2V617F counter-screen. inhibition, % at 5.6 µM. CellTiter-Glo luminescence; cells kept alive by added IL-3. shares compounds with Ba/F3 V617F tox. hit rate 31% among 580;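 active means cell growth inhibition above the hit limit set in the earlier mutant JAK2 cell screen, cut at about 27% in these data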;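 further: plate controls were DMSO-treated cells for no effect and JAK Inhibitor I control wells for full effect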
JAK2V617F conf = Ba/F3 EpoR-JAK2V617F viability loss, confirmation; shares compounds with Ba/F3 V617F tox; AID 1521; hit rate 66% among 580; inhibition, % at 5.6 µM; CellTiter-Glo luminescence;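 active means mean inhibition above the hit cutoff derived in the earlier primary screen, cut at about 25% in these data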;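 further: 0% = DMSO-treated cells and 100% = JAK inhibitor I control wells; higher means lower luminescence from reduced cell ATP and viability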
An asterisk follows results filed as active. Only some compounds are listed: those with a hit (about 2.1% of all), similar ones and a draw of the others.

What do the screens show for `CCOc1ccccc1NC(=O)CSc1nnc(CNC(=O)c2cccs2)o1`?
IEC-6 cytotox: -6; KLF5 inh: -15; aSyn 5UTR inh: 3

How did Oc1ccc(CN2CCC(Cc3ccccc3)CC2)c2cccnc12 do in these assays?
IEC-6 cytotox: -12; BaF3 tox: 0; APP transl inh: 58*; KLF5 inh: 15; aSyn 5UTR inh: 105*; Ba/F3 V617F tox: 83*; BaF3 tox 2: 84*; JAK2V617F conf: 98*

How did O=C(O)/C=C/c1cccc(OCc2ccccc2)c1 do in these assays?
IEC-6 cytotox: 6; BaF3 tox: -1; APP transl inh: -7; KLF5 inh: -16; aSyn 5UTR inh: -5; Ba/F3 V617F tox: 2

How did Cc1sc(NC(=O)c2c(F)cccc2F)nc1-c1ccccc1 do in these assays?
IEC-6 cytotox: -1; KLF5 inh: -33; aSyn 5UTR inh: 21

What do the screens show for `Cc1ccc(N2C(=O)c3ccccc3C2Nc2ccccc2F)nc1` (centres undefined)?
IEC-6 cytotox: -9; BaF3 tox: 5; APP transl inh: 10; KLF5 inh: -55; aSyn 5UTR inh: -27; Ba/F3 V617F tox: -3

Results for O=C(O)C1CCC(N2C(=O)c3cccc([N+](=O)[O-])c3C2=O)CC1 (centres undefined) ?
IEC-6 cytotox: -5; KLF5 inh: -19; aSyn 5UTR inh: -8

How did O=C1C2CCCN2C(c2ccc(F)cc2)N1c1ccc(Cl)cc1 (centres undefined) do in these assays?
IEC-6 cytotox: 4; BaF3 tox: 18; APP transl inh: -14; KLF5 inh: -37; aSyn 5UTR inh: 25; Ba/F3 V617F tox: 42*; BaF3 tox 2: 3; JAK2V617F conf: 18

How did CCCCOc1ccccc1C1C(C(=O)OC)=CN(CC)C=C1C(=O)OC do in these assays?
IEC-6 cytotox: 13; BaF3 tox: 26; APP transl inh: 2; KLF5 inh: -30; aSyn 5UTR inh: 1; Ba/F3 V617F tox: 29*; BaF3 tox 2: 30*; JAK2V617F conf: 35*

What do the screens show for `COc1ccc2nc(NC(=O)c3ccc(NC(=O)C4CCCO4)cc3)sc2c1` (centres undefined)?
IEC-6 cytotox: -6; KLF5 inh: 0; aSyn 5UTR inh: -42

How did O=C(NNC(=S)NC1CCCCC1)c1ccccc1Br do in these assays?
IEC-6 cytotox: -3; KLF5 inh: -76; aSyn 5UTR inh: -43

Results for Cc1ccc2nc(Cl)c(/C=N/Nc3ccc(C(=O)O)cc3)cc2c1 ?
IEC-6 cytotox: 10; BaF3 tox: 0; KLF5 inh: -72; aSyn 5UTR inh: 15; Ba/F3 V617F tox: 10

Results for Cc1ccccc1Oc1cc(-n2ncc(Cl)c(Cl)c2=O)ncn1 ?
IEC-6 cytotox: -5; BaF3 tox: 9; APP transl inh: 95*; KLF5 inh: -20; Ba/F3 V617F tox: 34*; BaF3 tox 2: 100*; JAK2V617F conf: 100*

How did COc1ccc(-c2[nH]ncc2/C=C(/C#N)C(=O)NC2CCCCC2)cc1 do in these assays?
IEC-6 cytotox: 16; BaF3 tox: 3; APP transl inh: 8; KLF5 inh: -24; aSyn 5UTR inh: 48; Ba/F3 V617F tox: 1

Results for Cc1ccccc1Nc1nc(N)nc(CCl)n1 ?
IEC-6 cytotox: 14; BaF3 tox: -5; KLF5 inh: -8; aSyn 5UTR inh: -5; Ba/F3 V617F tox: 37*; BaF3 tox 2: -3; JAK2V617F conf: 9

What do the screens show for `Cn1cnnc1Sc1nc([N+](=O)[O-])nn1C`?
IEC-6 cytotox: -2; BaF3 tox: 5; APP transl inh: -21; KLF5 inh: -21; aSyn 5UTR inh: -5; Ba/F3 V617F tox: 3

Results for CSCc1cc(N(C)C)nc(SCc2ccc(Cl)c(Cl)c2)n1 ?
IEC-6 cytotox: -2; BaF3 tox: 1; APP transl inh: -8; KLF5 inh: 26; aSyn 5UTR inh: 36; Ba/F3 V617F tox: 42*; BaF3 tox 2: -3; JAK2V617F conf: 1

Results for c1ccc2c(c1)NCC1CCCN21 (centres undefined) ?
IEC-6 cytotox: 3; KLF5 inh: -8; aSyn 5UTR inh: 3

How did Cc1onc(-c2c(F)cccc2Cl)c1C(=O)NCc1ccc2c(c1)OCO2 do in these assays?
IEC-6 cytotox: 1; KLF5 inh: 1; aSyn 5UTR inh: 9

Results for O=C(NC1CCCCC1)C1CC(=O)N(Cc2ccccc2)C1 (centres undefined) ?
IEC-6 cytotox: -2; KLF5 inh: -17; aSyn 5UTR inh: -12

Results for COc1ccc(-c2nnc(SCC(=O)Nc3ncc(C)s3)n2-c2ccccc2)cc1OC ?
IEC-6 cytotox: 10; BaF3 tox: 7; APP transl inh: -4; KLF5 inh: 19; aSyn 5UTR inh: -15; Ba/F3 V617F tox: 86*; BaF3 tox 2: 18; JAK2V617F conf: 22

How did CCOC(=O)c1ccc(NC(=S)NCCC2=CCCCC2)cc1 do in these assays?
IEC-6 cytotox: 3; BaF3 tox: -3; APP transl inh: 12; KLF5 inh: 5; aSyn 5UTR inh: 4; Ba/F3 V617F tox: 81*; BaF3 tox 2: -5; JAK2V617F conf: -14

How did Oc1ccccc1/C=N/Nc1nc2ccccc2o1 do in these assays?
IEC-6 cytotox: 10; BaF3 tox: 6; KLF5 inh: 23; aSyn 5UTR inh: 31; Ba/F3 V617F tox: 44*; BaF3 tox 2: 65*; JAK2V617F conf: 74*

Results for CC(C)CCNC(=O)C(c1ccco1)N(CCCO)C(=O)Cn1nnc(-c2ccc(F)cc2)n1 (centres undefined) ?
IEC-6 cytotox: -6; BaF3 tox: -2; APP transl inh: -10; KLF5 inh: -1; aSyn 5UTR inh: -17; Ba/F3 V617F tox: 49*; BaF3 tox 2: -8; JAK2V617F conf: -3

How did O=C1CCCN1CCCN=c1c([N+](=O)[O-])nn(-c2ccc(Cl)cc2)n1O do in these assays?
IEC-6 cytotox: 18; BaF3 tox: 25; APP transl inh: 6; KLF5 inh: -18; aSyn 5UTR inh: 43; Ba/F3 V617F tox: 32*; BaF3 tox 2: 8; JAK2V617F conf: 38*

How did CC(=O)Nc1ccc(-c2csc(-c3cccnc3)n2)cc1 do in these assays?
IEC-6 cytotox: 3; KLF5 inh: -179; aSyn 5UTR inh: -112

Results for COC(CN(C(=O)CCl)C(C(=O)NC1CCCCC1)c1ccc(C)cc1)OC (centres undefined) ?
IEC-6 cytotox: 4; BaF3 tox: 5; APP transl inh: 4; KLF5 inh: -6; aSyn 5UTR inh: -36; Ba/F3 V617F tox: 91*; BaF3 tox 2: 1; JAK2V617F conf: 17

Results for Cc1cc(NC(=O)c2sccc2C)n(-c2nc3ccccc3[nH]2)n1 ?
IEC-6 cytotox: -10; BaF3 tox: 3; APP transl inh: 8; KLF5 inh: -26; aSyn 5UTR inh: 26; Ba/F3 V617F tox: 84*; BaF3 tox 2: -5; JAK2V617F conf: -4
